# Measurements from publication PMC7819943, “Rice protein-binding microarrays: a tool to detect cis-acting elements near promoter regions in rice”.
# The full ranking holds about 35,000 sequences; the median of “fluorescence intensity (a.u.)” is about 10,000, and the highest 2% start at about 52,000. The list comes from a sample in which the highest values are over-represented; it also holds similar and randomly drawn sequences.
# Molecular target: T1, OsWOX13 (Oryza sativa, UniProt Q5QMM3 1-267)
# T1 sequence: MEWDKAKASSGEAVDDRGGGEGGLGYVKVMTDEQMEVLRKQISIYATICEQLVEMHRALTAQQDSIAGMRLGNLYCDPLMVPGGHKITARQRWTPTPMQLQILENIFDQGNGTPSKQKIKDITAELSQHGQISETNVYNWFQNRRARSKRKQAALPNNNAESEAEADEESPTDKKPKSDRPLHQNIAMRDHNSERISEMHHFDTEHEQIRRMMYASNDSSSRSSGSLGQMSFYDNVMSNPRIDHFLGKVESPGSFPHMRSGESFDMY
# Test: protein-binding microarray (RPBM); PBS, 2% BSA, 51.3 ng/ul salmon testes DNA, 50 uM zinc acetate, 200 nM TF, 25 C, 1 h; high values mean tight binding
# Details: protein: recombinant; tags: N-terminal polyhistidine and DsRed monomer fusion (pET32a); label: CyDye5-dUTP incorporated in the synthesized complementary strand; 3' TTTTT single-stranded linker to array surface; dsDNA, one strand shown
# How it was run: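 An Axon 4000B scanner gave the binding signal as per-feature fluorescence intensity in arbitrary units. This followed washing of a custom Agilent array that had been incubated for 1 h at 25 °C with 200 nM protein in PBS, 2% BSA, salmon testes DNA and 50 µM zinc acetate. The proteins were transcription factors fused at the N-terminus to polyhistidine and DsRed, expressed in E. coli BL21-CodonPlus and purified on Ni–NTA.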
row,Sequence,binding signal
1,ACCAAGTAATTGATATCTAGAAATCCGATACCTAGTACCACGGAGTCACCTAGTGCAG,55000 fluorescence intensity (a.u.)
2,CACCATAACTAATTAACAAGCCACCTATTTCCTCTTGACACGGAGTCACCTAGTGCAG,10800 fluorescence intensity (a.u.)
3,ACTAATTTGGTATTATAACTGTTGCTAATTATTCTATAAACGGAGTCACCTAGTGCAG,21700 fluorescence intensity (a.u.)
4,TGAGCTGATTGATCGTCTGAAGGGTGTCTGATTGTCAAGTCGGAGTCACCTAGTGCAG,52800 fluorescence intensity (a.u.)
5,CTTAATTGCGCGCGAATGGAGTAATACTAGTACTAGTATACGGAGTCACCTAGTGCAG,15100 fluorescence intensity (a.u.)
6,AAGATTGGGCTGTTCATTAATCAAATTATTCTATGTGTCTCGGAGTCACCTAGTGCAG,11900 fluorescence intensity (a.u.)
7,ACAATTGATAGATTTGTCTGTTGCTTTGCTTTGATTCCTCCGGAGTCACCTAGTGCAG,43800 fluorescence intensity (a.u.)
8,ACGGTGTGATTAATTACGTCGCGATCATGTTGTGCTAATCCGGAGTCACCTAGTGCAG,32500 fluorescence intensity (a.u.)
9,GTGCAATTTAACTCCATAAATTACTTTCAGAAATGTGCAGCGGAGTCACCTAGTGCAG,11300 fluorescence intensity (a.u.)
10,GCCTAAGATAATTGATAAGAGTGCTTAAAGTGTACAACCGCGGAGTCACCTAGTGCAG,37500 fluorescence intensity (a.u.)
11,TACACCTTTGACAGACAACAAAGCATTGAATCTTCTATGCCGGAGTCACCTAGTGCAG,5260 fluorescence intensity (a.u.)
12,GAAATTGAAGATGATGTGACTGAAAAGTTGTGTATATGACCGGAGTCACCTAGTGCAG,17200 fluorescence intensity (a.u.)
13,ATTTATAAATTGATTTGGAGCACAGATCGATACGTGCAGACGGAGTCACCTAGTGCAG,53400 fluorescence intensity (a.u.)
14,TGAAATGTAATTGTGATTTTATCTTGAAATGATCCGATGGCGGAGTCACCTAGTGCAG,31400 fluorescence intensity (a.u.)
15,ATCAATAATTGAACATATTTTCATAATAAATTTGTCTTGGCGGAGTCACCTAGTGCAG,42100 fluorescence intensity (a.u.)
16,GACAAATTATGGCATTTTAAAATCCAAAATATGGAAAGGGCGGAGTCACCTAGTGCAG,14600 fluorescence intensity (a.u.)
17,TTGGTTGGTTGGTTGATTGCTCGCGCCCCGCGCGGTTGCGCGGAGTCACCTAGTGCAG,6680 fluorescence intensity (a.u.)
18,ATACTTAATTAATGATACGATAATTGAATTTATTCTCTCCCGGAGTCACCTAGTGCAG,49900 fluorescence intensity (a.u.)
19,CGAAATTAATTAGCGAAATTAATTAACGCTTTACACAAGGCGGAGTCACCTAGTGCAG,64900 fluorescence intensity (a.u.)
20,GAGCCTAATTAATTCGTGATTAGCCTAATGACGGATTAATCGGAGTCACCTAGTGCAG,57400 fluorescence intensity (a.u.)
21,CCTAATTACTCCATGATTTGATAATATGACGCTACAGTAACGGAGTCACCTAGTGCAG,25000 fluorescence intensity (a.u.)

row,Sequence,binding signal
1,AGAAAATTAATGTTCAACAAACTCGTCACAAATTAAGTTTCGGAGTCACCTAGTGCAG,13600 fluorescence intensity (a.u.)
2,GTTAAACTAATTTGAATTTGTTAGTACAGTTTGCATTTCACGGAGTCACCTAGTGCAG,25500 fluorescence intensity (a.u.)
3,TAGCTAATTTGCACCCACATGCATGTGCTTCGAGTAGTTACGGAGTCACCTAGTGCAG,7070 fluorescence intensity (a.u.)
4,TATATATATATATATATATATATATATATATATATAGACACGGAGTCACCTAGTGCAG,7880 fluorescence intensity (a.u.)
5,TTCGGATTGATTGTTGAGACAAATCTCGTAGAACACGGAACGGAGTCACCTAGTGCAG,62900 fluorescence intensity (a.u.)
6,TATAATTGATTATTTTAATTTCTTTTGCTATTAATAGTCACGGAGTCACCTAGTGCAG,64700 fluorescence intensity (a.u.)
7,TGATAAATTTGATGTTTATATGTTAAATTATAGTAGTTTGCGGAGTCACCTAGTGCAG,17600 fluorescence intensity (a.u.)
8,TTATGATTTAATTAGCGATTAATTATCCTAATTAGTGATTCGGAGTCACCTAGTGCAG,62200 fluorescence intensity (a.u.)
9,ATAAAATTTTAAAATTTAAATTGTAGCCACAACTGATAAGCGGAGTCACCTAGTGCAG,15500 fluorescence intensity (a.u.)
10,GGCTAATTTGGCGAGGTAATACGGTAGTATAGCACGGTTACGGAGTCACCTAGTGCAG,10500 fluorescence intensity (a.u.)
11,TAAAATTAAGCTCCAAATAAACTATATAAAATTATGTATTCGGAGTCACCTAGTGCAG,4090 fluorescence intensity (a.u.)
12,AAAACCATCATCAATCAGCCGATCCTGATGTTGTCCCTGCCGGAGTCACCTAGTGCAG,25100 fluorescence intensity (a.u.)
13,TATTGATTAAATTTAATTTATAGATAGACTAATATTTTACCGGAGTCACCTAGTGCAG,29800 fluorescence intensity (a.u.)
14,GCAGCTGACAGATGGAGGGATGTTCAGGATGTCCGGAGAACGGAGTCACCTAGTGCAG,3250 fluorescence intensity (a.u.)
15,ACTGAACAAATTGAGCATGGTGTATATGTCACATTTTCTACGGAGTCACCTAGTGCAG,6220 fluorescence intensity (a.u.)
16,ACTTGACAGGAATTGCAGAAAGGCCCCTCGCCAAAACTCACGGAGTCACCTAGTGCAG,30900 fluorescence intensity (a.u.)
17,GAACTAGCTTAATTAAACCACAATTAGAATATATGTAGGACGGAGTCACCTAGTGCAG,3750 fluorescence intensity (a.u.)
18,TAAATTTATAGTCAATTGTAGCATGAGCTCTAATAAACTGCGGAGTCACCTAGTGCAG,4880 fluorescence intensity (a.u.)
19,TACATACAAGTTACAGTGTAATTACACTACGATTGTACTACGGAGTCACCTAGTGCAG,3630 fluorescence intensity (a.u.)
20,TGATGTTTCATCACTAATTTGTATTTGATAACCTGCATATCGGAGTCACCTAGTGCAG,5260 fluorescence intensity (a.u.)
21,TGTTATTTCAATCTCAGGATTGAGTGCAAGCAATCTGTTTCGGAGTCACCTAGTGCAG,4210 fluorescence intensity (a.u.)

row,Sequence,binding signal
1,AATATCCCATGATTGACTAGCTAGATGAATCCATATGGGTCGGAGTCACCTAGTGCAG,36500 fluorescence intensity (a.u.)
2,TCTAAATCATTTTAATCATGGTACAGATCTACTGATAATACGGAGTCACCTAGTGCAG,7740 fluorescence intensity (a.u.)
3,TCCAATTGATTGCAAATCGATTCCTCACTCCTCTCTTATCCGGAGTCACCTAGTGCAG,57400 fluorescence intensity (a.u.)
4,TAATACTTAATTAATTATATGCTAAATGCTTCTTCGTTTTCGGAGTCACCTAGTGCAG,27300 fluorescence intensity (a.u.)
5,TCAAAATCAGTTTGAGTAAATTTTATTTTGGTTCAACTTTCGGAGTCACCTAGTGCAG,6800 fluorescence intensity (a.u.)
6,CACACTATTAATCATTTTGATTTTGGTATACTGCACTTTTCGGAGTCACCTAGTGCAG,6110 fluorescence intensity (a.u.)
7,TTGATATTCTTTATATGATTATATAGGATTGGTCTCCCTCCGGAGTCACCTAGTGCAG,3530 fluorescence intensity (a.u.)
8,CTAATTGGCAAATTAAACAAAGAAGAAGAGGAAAGGAAGGCGGAGTCACCTAGTGCAG,44700 fluorescence intensity (a.u.)
9,GATGATTTGATTAGATTAGGTTAGGTTTGTTATTCACCTACGGAGTCACCTAGTGCAG,65500 fluorescence intensity (a.u.)
10,CATGATTGAAACATTACTTGATGGCTTCTGGTCCTACCCACGGAGTCACCTAGTGCAG,53900 fluorescence intensity (a.u.)
11,AACAGTTCTGCTGAACCTCTTTTGCCTGCCCAAATCAAAACGGAGTCACCTAGTGCAG,7650 fluorescence intensity (a.u.)
12,ATCCTTTTCTCCTTTTCTCGCAAAATCTCCAAAACCGCTTCGGAGTCACCTAGTGCAG,65500 fluorescence intensity (a.u.)
13,CTGGATGATTGGATTGATTATGGACAGATTTAAATTTGCTCGGAGTCACCTAGTGCAG,65500 fluorescence intensity (a.u.)
14,CACCAATCAGGGTTCCAAGTAGAAGAGGTGGGCAGAGAGCCGGAGTCACCTAGTGCAG,6870 fluorescence intensity (a.u.)
15,GCTGATTGCCATTGATTCATATTCATTGTGTGCCATCTGGCGGAGTCACCTAGTGCAG,58800 fluorescence intensity (a.u.)
16,TCAAAGTGATTGGTGACACTCTACACAACACACAGTTGAACGGAGTCACCTAGTGCAG,28400 fluorescence intensity (a.u.)
17,TCGTGATGACAGTTTACTCTTTAAATGAGAGTAATTAACTCGGAGTCACCTAGTGCAG,17400 fluorescence intensity (a.u.)
18,ATAATGTCAAATTTCGTTCCATTGTGAAGAAATTTTGCCACGGAGTCACCTAGTGCAG,3410 fluorescence intensity (a.u.)
19,GGTAAATATAATAAATTATTGATCTAACAACTTGAAATTACGGAGTCACCTAGTGCAG,3460 fluorescence intensity (a.u.)
20,ATCGGAGACTGACTGAGTGAAGGTTGGTTGGTTCACACTTCGGAGTCACCTAGTGCAG,4540 fluorescence intensity (a.u.)
